{"source": "PubChem BioAssay (NCI)", "note": "About 83,000 compounds went through this panel and 20% of them were active in at least one assay; those are over-represented in the sample as a whole.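 How to read the values: 0–100, growth inhibition (40 = 60% inhibited); 0, no net growth; -100 to 0, cell death (-40 = 40% of starting cells died; -100 = all dead).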 A number with no mark means an inactive call. Calls of active or inactive are those of the source. The calls were made as follows: active = growth percent below 10; inactive = the rest."}
{"tested_on": "SK-MEL-2 melanoma", "assay": "NCI-60 one-dose screen, 48 h (100 = growth as untreated, 0 = no growth, -100 = all killed)", "settings": "10 µM unless noted"}
{"smiles": "CCCCCCC1N=C(N)N=C(N)N1c1cccc(Cl)c1", "note": "(configuration not stated)", "growth": "82.9%"}
{"smiles": "O=C(O)c1cc2c(s1)C(=O)c1sccc1C2=O", "growth": "15.5%"}
{"smiles": "N#CCc1cccc2ccccc12", "growth": "95.1%"}
{"smiles": "COC(=O)C(=[N+]=[N-])C(=O)c1ccc([N+](=O)[O-])o1", "growth": "95.5%"}
{"smiles": "O=C(Nc1cccc(C(F)(F)F)c1)Oc1ccc(Cl)c2cccnc12", "growth": "9.44% (active)"}
{"smiles": "CCOc1ccc(C(CN2CCOCC2)C(C)=O)cc1OC", "note": "(configuration not stated)", "growth": "111%"}
{"smiles": "COc1ccc2c(c1)c(CC(=O)O)c(C)n2C(=O)c1ccc(Cl)cc1", "growth": "106%"}
{"smiles": "CC(C)N=C(N)/N=C(\\N)Nc1ccc2ccc3ccccc3c2c1", "growth": "-81.8% (active)"}
{"smiles": "CCc1cnc2ccccc2c1/C=C/c1ccc(N(C)C)cc1", "growth": "30.3%"}
{"smiles": "NC(=S)N/N=C\\c1nccc2c(C(F)(F)F)cccc12", "growth": "-7.77% (active)"}
{"smiles": "CCC(=O)c1cc([N+](=O)[O-])c(Br)s1", "growth": "106%"}
{"smiles": "O=C1/C(=C/c2ccccc2)CCC/C1=C\\c1ccccc1", "growth": "99.7%"}
{"smiles": "COc1cc(NCc2ccc3nc(N)nc(N)c3c2C)cc(OC)c1OC", "note": "(tested in a mixture with another compound)", "growth": "61.8%"}
{"smiles": "CCOc1cc(F)c([N+](=O)[O-])cc1[N+](=O)[O-]", "growth": "50.4%"}
{"smiles": "CC/C(=C(/CC)c1ccc(O)cc1)c1ccc(O)cc1", "growth": "54.6%"}
{"smiles": "CC(C)c1ccc(C(=O)OC2CCCC2)cc1", "growth": "105%"}
{"smiles": "O=C(CBr)c1ccc(OC(=O)c2ccccc2)cc1", "growth": "111%"}
{"smiles": "CN(C)CC(C)(CN(C)C)C(=O)/C=C/c1c(Cl)cccc1Cl", "growth": "79.7%"}
{"smiles": "COc1cc(/C=C/c2ccnc3ccccc23)cc(OC)c1OC", "growth": "12.2%"}
{"smiles": "Cc1cc(C)c([I+]c2c(C)cc(C)cc2C)c(C)c1", "growth": "-44.1% (active)"}
{"smiles": "COc1cc(/C=C/C(=O)CC(=O)/C=C/c2ccc(O)c(OC)c2)ccc1O", "growth": "81.1%"}
{"smiles": "CN(C)c1ccc(C(=C2C=CC(=[N+](C)C)C=C2)c2ccc(N(C)C)cc2)cc1", "growth": "-57.8% (active)"}
{"smiles": "COC(=O)c1ccc(=O)c2nc3/c(=C/O)c(O)cc(=O)c3[nH]c12", "growth": "-7.27% (active)"}
{"smiles": "CCCCCCCCCCCC[n+]1ccc2ccccc2c1", "growth": "-24.7% (active)"}
{"smiles": "COc1cc([C@@H]2c3cc4c(cc3[C@H](OC3OC5COC(c6ccccc6)OC5C(O)C3O)[C@H]3COC(=O)[C@H]23)OCO4)cc(OC)c1OC", "note": "(some centres not stated)", "growth": "2.6% (active)"}
{"smiles": "NC(=Nc1nc(-c2ccccn2)cc2ccccc12)c1ccccn1", "growth": "66.5%"}
{"smiles": "CN(C)CCN(C)CC(C)(C)C(=O)/C=C/c1ccc(Cl)c(Cl)c1", "growth": "-93.3% [100 µM] (active)"}
{"smiles": "CCN(CC)c1ccc(/C=C\\C(=O)c2ccc(NC(C)=O)cc2)cc1", "growth": "76.8%"}
{"smiles": "Clc1ccccc1C(c1ccccc1)(c1ccccc1)n1ccnc1", "growth": "48.3%"}
{"smiles": "CCCCOS(=O)(=O)c1ccccc1", "growth": "99.9%"}
{"smiles": "COc1cc(NC(=O)C2=C(C)NC(C)=C(C(=O)Nc3cc(OC)c(Cl)cc3OC)C2c2cccc([N+](=O)[O-])c2)c(OC)cc1Cl", "growth": "10.2%"}
{"smiles": "CCCCCCCCCCCCCCCCCC[S+](C)CC", "note": "(configuration not stated)", "growth": "48.1%"}
{"smiles": "CCNc1nnnn1CC", "growth": "122%"}
{"smiles": "C[n+]1ccccc1C[n+]1ccccc1", "growth": "94.4%"}
{"smiles": "NC(=S)N/N=C\\c1nccc2c(N)cccc12", "growth": "39.3%"}
{"smiles": "O=C(O)c1cccc2cccc(-c3c4ccc(=O)c(O)c-4oc4c(O)c(O)ccc34)c12", "growth": "96.8%"}
{"tested_on": "EKVX NSCLC", "assay": "NCI-60 one-dose screen, 48 h (100 = growth as untreated, 0 = no growth, -100 = all killed)", "settings": "10 µM unless noted"}
{"smiles": "CCCCCCC1N=C(N)N=C(N)N1c1cccc(Cl)c1", "note": "(configuration not stated)", "growth": "76.8%"}
{"smiles": "O=C(O)c1cc2c(s1)C(=O)c1sccc1C2=O", "growth": "101%"}
{"smiles": "N#CCc1cccc2ccccc12", "growth": "101%"}
{"smiles": "COC(=O)C(=[N+]=[N-])C(=O)c1ccc([N+](=O)[O-])o1", "growth": "111%"}
{"smiles": "O=C(Nc1cccc(C(F)(F)F)c1)Oc1ccc(Cl)c2cccnc12", "growth": "-2.85% (active)"}
{"smiles": "CCOc1ccc(C(CN2CCOCC2)C(C)=O)cc1OC", "note": "(configuration not stated)", "growth": "96.2%"}
{"smiles": "COc1ccc2c(c1)c(CC(=O)O)c(C)n2C(=O)c1ccc(Cl)cc1", "growth": "95.9%"}
{"smiles": "CC(C)N=C(N)/N=C(\\N)Nc1ccc2ccc3ccccc3c2c1", "growth": "-91.2% (active)"}
{"smiles": "CCc1cnc2ccccc2c1/C=C/c1ccc(N(C)C)cc1", "growth": "62.4%"}
{"smiles": "NC(=S)N/N=C\\c1nccc2c(C(F)(F)F)cccc12", "growth": "1.87% (active)"}
{"smiles": "CCC(=O)c1cc([N+](=O)[O-])c(Br)s1", "growth": "104%"}
{"smiles": "O=C1/C(=C/c2ccccc2)CCC/C1=C\\c1ccccc1", "growth": "96.1%"}
{"smiles": "COc1cc(NCc2ccc3nc(N)nc(N)c3c2C)cc(OC)c1OC", "note": "(tested in a mixture with another compound)", "growth": "55.8%"}
{"smiles": "CCOc1cc(F)c([N+](=O)[O-])cc1[N+](=O)[O-]", "growth": "101%"}
{"smiles": "CC/C(=C(/CC)c1ccc(O)cc1)c1ccc(O)cc1", "growth": "64.7%"}
{"smiles": "CC(C)c1ccc(C(=O)OC2CCCC2)cc1", "growth": "92.6%"}
{"smiles": "O=C(CBr)c1ccc(OC(=O)c2ccccc2)cc1", "growth": "118%"}
{"smiles": "CN(C)CC(C)(CN(C)C)C(=O)/C=C/c1c(Cl)cccc1Cl", "growth": "5.55% (active)"}
{"smiles": "COc1cc(/C=C/c2ccnc3ccccc23)cc(OC)c1OC", "growth": "55.3%"}
{"smiles": "Cc1cc(C)c([I+]c2c(C)cc(C)cc2C)c(C)c1", "growth": "4.01% (active)"}
{"smiles": "COc1cc(/C=C/C(=O)CC(=O)/C=C/c2ccc(O)c(OC)c2)ccc1O", "growth": "67.6%"}
{"smiles": "CN(C)c1ccc(C(=C2C=CC(=[N+](C)C)C=C2)c2ccc(N(C)C)cc2)cc1", "growth": "-44% (active)"}
{"smiles": "COC(=O)c1ccc(=O)c2nc3/c(=C/O)c(O)cc(=O)c3[nH]c12", "growth": "35.3%"}
{"smiles": "CCCCCCCCCCCC[n+]1ccc2ccccc2c1", "growth": "-4.82% (active)"}
{"smiles": "COc1cc([C@@H]2c3cc4c(cc3[C@H](OC3OC5COC(c6ccccc6)OC5C(O)C3O)[C@H]3COC(=O)[C@H]23)OCO4)cc(OC)c1OC", "note": "(some centres not stated)", "growth": "74.7%"}
{"smiles": "NC(=Nc1nc(-c2ccccn2)cc2ccccc12)c1ccccn1", "growth": "16.5%"}
{"smiles": "CN(C)CCN(C)CC(C)(C)C(=O)/C=C/c1ccc(Cl)c(Cl)c1", "growth": "-82.4% [100 µM] (active)"}
{"smiles": "CCN(CC)c1ccc(/C=C\\C(=O)c2ccc(NC(C)=O)cc2)cc1", "growth": "79.1%"}
{"smiles": "Clc1ccccc1C(c1ccccc1)(c1ccccc1)n1ccnc1", "growth": "25.9%"}
{"smiles": "CCCCOS(=O)(=O)c1ccccc1", "growth": "108%"}
{"smiles": "COc1cc(NC(=O)C2=C(C)NC(C)=C(C(=O)Nc3cc(OC)c(Cl)cc3OC)C2c2cccc([N+](=O)[O-])c2)c(OC)cc1Cl", "growth": "28.7%"}
{"smiles": "CCCCCCCCCCCCCCCCCC[S+](C)CC", "note": "(configuration not stated)", "growth": "91.7%"}
{"smiles": "CCNc1nnnn1CC", "growth": "94.5%"}
{"smiles": "C[n+]1ccccc1C[n+]1ccccc1", "growth": "113%"}
{"smiles": "NC(=S)N/N=C\\c1nccc2c(N)cccc12", "growth": "34.5%"}
{"smiles": "O=C(O)c1cccc2cccc(-c3c4ccc(=O)c(O)c-4oc4c(O)c(O)ccc34)c12", "growth": "83.7%"}
